Here are results for 96 molecules from PubChem BioAssay AID2391 (Southern Research Specialized Biocontainment Screening …, 2010).

Structures are written as SMILES. Out of some 310,000 compounds screened, about 410 (0.13%) were called active. Inconclusive results (about 2%) are left out. Not all results are given here. Potency and affinity values are given separately. Values without a mark were called inactive. How the calls were made is not given here.

The test is described as follows: RSV antiviral activity via CPE protection, HEp-2 cells, primary 10 µM value included (AID 2391). The note with it: RSV-induced CPE inhibition, at 10 µM, stronger effect = higher value.
As for `CCc1nn(CC(=O)NCCCN(Cc2ccccc2)C(C)C)c(=O)c2cc3sccc3n12`, the CPE inhibition was 3.25%.

In the case of `CC(OC(=O)CSc1ccc(F)cc1)C(=O)NC1(C#N)CCCCC1` (stereo unspecified), the CPE inhibition was 1.61%.

As to `CC(C)(C)SCCNS(=O)(=O)c1ccccc1`, the CPE inhibition is 2.31%.

Regarding `O=C(N/C(=C/c1cccs1)c1nc2ccccc2[nH]1)c1ccccc1`, the CPE inhibition is -0.44%.

On to `COc1ccc(C(=O)N/C(=C/c2cccs2)C(=O)NN)cc1OC`, for which the CPE inhibition was 0.82%.

Regarding `COc1ccc(/C=C(/NC(=O)c2ccccc2)c2nc3ccccc3[nH]2)cc1OC`, the CPE inhibition was 1.75%.

In the case of `Cc1ccc(C(=O)N/C(=C\c2cccs2)c2nc3ccccc3[nH]2)cc1`, the CPE inhibition was 1.69%.

On to `Cc1cc(C)c(C(=O)Nc2ccc(S(=O)(=O)Nc3onc(C)c3C)cc2)c(C)c1`, for which the CPE inhibition was 0.27%.

Consider `Cc1ccc2oc(C(=O)Nc3ccc(S(=O)(=O)Nc4onc(C)c4C)cc3)cc(=O)c2c1`, for which the CPE inhibition is 1.61%.

On to `Cc1ccc2c(=O)cc(C(=O)Nc3ccc(S(=O)(=O)Nc4onc(C)c4C)cc3)oc2c1`, for which the CPE inhibition is 1.69%.

Turning to `Cc1ccc2oc(C(=O)Nc3ccc(S(=O)(=O)Nc4ncccn4)cc3)c(C)c2c1`, the CPE inhibition was 1.95%.

Regarding `O=C(N/N=C/c1cc2c(cc1Cl)OCO2)c1cccc(Br)c1`, the CPE inhibition is 0.51%.

Regarding `COc1ccc(C(c2nnnn2Cc2ccccc2)N2CCN(c3nc4ccccc4s3)CC2)cc1OC` (stereo unspecified), the CPE inhibition was 8.79%.

Turning to `CNC(=O)NC(=O)COC(=O)/C=C/c1cccc(Br)c1`, the CPE inhibition was 4.26%.

Take `COC(=O)c1cccc(CSc2nc(-c3ccccc3)c(C#N)c(=O)[nH]2)c1`: the CPE inhibition is -0.22%.

Consider `c1ccc(CSc2ncnc3ccccc23)cc1`, for which the CPE inhibition is -0.1%.

As for `O=C(COc1ncnc2ccccc12)NCCc1ccccc1`, the CPE inhibition is 4.07%.

In the case of `O=C(COc1ncnc2ccc(Br)cc12)NC1CCCC1`, the CPE inhibition is -0.78%.

Consider `N#CCSc1ncnc2ccccc12`, for which the CPE inhibition is 0.16%.

As to `c1ccc(OCCOc2ncnc3ccccc23)cc1`, the CPE inhibition was 2.27%.

As to `COCCNC(=O)COc1ncnc2ccc(Br)cc12`, the CPE inhibition was 0%.

Take `CCOC(=O)c1c(C)c(C(=O)Nc2ccc3c(c2)OCCO3)c(C)n1C`: the CPE inhibition is -0.46%.

Take `N#Cc1nc(-c2ccco2)oc1NCc1ccco1`: the CPE inhibition is 1.01%.

For the molecule `O=C(COc1ccccc1)Nc1ccccc1C(=O)NCc1ccco1`, the CPE inhibition was -0.74%.

For `COc1ccc(NC(=O)CN(C)C(=O)c2ccc3[nH]c4c(c3c2)CC(C)CC4)cc1` (stereo unspecified), the CPE inhibition was 6.52%.

As to `CC1CCc2[nH]c3ccc(C(=O)N(C)CC(=O)Nc4ccc(F)cc4)cc3c2C1` (stereo unspecified), the CPE inhibition is 5.53%.

As to `CCOc1cccc2c1OC1(C)CC2NC(=O)N1c1ccc(OC)cc1` (stereo unspecified), the CPE inhibition was 0.71%.

As for `C=CCN(c1ccc(F)cc1)S(=O)(=O)c1cc(C(=O)OCC(=O)N(C)C2CCS(=O)(=O)C2)ccc1Cl` (stereo unspecified), the CPE inhibition is 0.97%.

As for `CCC(=O)NC(=S)Nc1ccc(NC(=O)COc2ccc(Cl)cc2Cl)cc1`, the CPE inhibition is 3.92%.

For the molecule `CCC(=O)NC(=S)Nc1ccc(NC(=O)COc2ccccc2)cc1`, the CPE inhibition was -0.96%.

`Nc1nc(SCCN2C(=O)c3ccccc3C2=O)n[nH]1`: the CPE inhibition is -0.57%.

In the case of `CCOC(=O)C1(Cc2cccc(OC)c2)CCN(Cc2cccn2-c2ccccn2)CC1`, the CPE inhibition was 0.49%.

For `CCOC(=O)C1(Cc2ccccc2)CCN(Cc2cccn2-c2nccs2)CC1`, the CPE inhibition is 3.06%.

With `O=C(O)CN=C(NS(=O)(=O)c1ccc(Cl)cc1)c1ccc(F)cc1`, the CPE inhibition is 0.86%.

With `CCOC(=O)CSc1nc2ccccc2c(=O)n1Cc1ccco1`, the CPE inhibition is 0.79%.

As for `O=C(CSc1nc2ccccc2c(=O)n1Cc1ccco1)NCc1ccco1`, the CPE inhibition was 0.72%.

As to `Cc1[nH]n(-c2ccccc2)c(=O)c1Sc1ccc(Cl)cc1`, the CPE inhibition is 2.83%.

With `Cc1ccc(OCCn2cnc3cc([N+](=O)[O-])ccc3c2=O)cc1`, the CPE inhibition was 5.29%.

As to `COc1ccc(N(CC(=O)NC2CCCC2)C(=O)c2ccc(C)s2)c(OC)c1`, the CPE inhibition was 41%.

Consider `COc1ccc(N(CC(=O)NC2CCCCC2)C(=O)c2ccc(C)s2)cc1OC`, for which the CPE inhibition was 5.93%.

Take `CC(=O)c1ccc(OCCCC(=O)NNC(=O)c2ccccn2)cc1`: the CPE inhibition is 1.08%.

Consider `Cn1c(=O)c2ccccc2n(CC(=O)N2CCCc3ccccc32)c1=O`, for which the CPE inhibition is 12.6%.

For the molecule `COc1cc(C2NC(=O)NC(C)=C2C(=O)OCc2ccc(C)cc2)cc(OC)c1OC` (stereo unspecified), the CPE inhibition was 1.37%.

Regarding `CN(CC(=O)Nc1ccc(Cl)c(Cl)c1)C(=O)CNC(=O)C1CCCCC1`, the CPE inhibition is -0.65%.

Regarding `O=C(Cn1cnc2ccccc21)N/N=C/c1ccccc1`, the CPE inhibition was 1.41%.

Regarding `CCOC(=O)c1c(-c2ccccc2)csc1NC(=O)c1cc(-c2ccccc2OC)on1`, the CPE inhibition was 3.07%.

`COC(=O)c1c(-c2ccccc2)noc1C`: the CPE inhibition is 3.69%.

Consider `COC(=O)c1c(-c2ccc(C)cc2)csc1NC(=O)c1c(-c2ccccc2)noc1C`, for which the CPE inhibition is 45.8%.

Turning to `CCOC(=O)c1c(-c2cccc(C)c2)csc1NC(=O)C1CC=CCC1C(=O)O` (stereo unspecified), the CPE inhibition was 1.3%.

As to `O=C(COc1ccc(S(=O)(=O)N2CCOCC2)cc1)NC1CC1`, the CPE inhibition is 0.7%.

Consider `CCO/N=C1\C(=O)N(c2ccccc2)c2ccccc21`, for which the CPE inhibition is 10.6%.

`CN1CCN(c2ccc(Nc3ccnc4cc(Cl)ccc34)cc2)CC1`: the CPE inhibition was 0.21%.

In the case of `Cc1ccc2[nH]ccc(=O)c2c1`, the CPE inhibition was 4.4%.

`CCNc1oc(-c2cccc3ccccc23)nc1C#N`: the CPE inhibition was 31%.

`CNc1oc(-c2cccc3ccccc23)nc1C#N`: the CPE inhibition is 22.2%.

`O=C(NC1CCCCC1)c1cc(S(=O)(=O)N2CCOCC2)c(Cl)cc1Cl`: the CPE inhibition was -0.26%.

As for `CC1CCN(C(=O)CCc2nnc3ccc(NCCCN4CCCC4=O)nn23)CC1`, the CPE inhibition is 2.33%.

Consider `COC(=O)c1ccc(COC(=O)CNC(=O)c2ccc(-c3ccccc3)cc2)cc1`, for which the CPE inhibition was 3.63%.

As for `COc1ccc2oc(C(=O)NCCC(C)C)c(C)c2c1`, the CPE inhibition is 3.36%.

Consider `Cc1nc2ccccc2nc(C)c1=NOCc1ccc(C#N)cc1`, for which the CPE inhibition is 3.19%.

Regarding `Cc1nc2ccccc2nc(C)c1=NOCc1cccc(Cl)c1`, the CPE inhibition is 3.77%.

With `CCNC(=O)CC1C(=O)N(c2ccc(F)cc2)C(=S)N1CCc1ccncc1` (stereo unspecified), the CPE inhibition was -1.58%.

Take `CCOC(=O)c1sc(NS(=O)(=O)c2ccc(F)cc2)nc1C`: the CPE inhibition was -0.12%.

With `O=S(=O)(NC1CCN(Cc2ccccc2)CC1)c1ccc2ccccc2c1`, the CPE inhibition was -0.58%.

As for `CCOc1cc(C(=S)N2CCCC2)ccc1O`, the CPE inhibition is 0.51%.

For the molecule `COC(=O)N/N=C/c1ccc(-c2cc(Cl)ccc2Cl)o1`, the CPE inhibition is -0.35%.

Turning to `COC(=O)N/N=C/c1ccc(-c2cc(Cl)cc(Cl)c2)o1`, the CPE inhibition is 42.2%.

`Cc1ccc(C(=O)N2CCN3C(=O)c4ccccc4C23c2ccccc2)cc1` (stereo unspecified): the CPE inhibition is 3.84%.

Take `O=C(c1ccc(F)cc1)N1CCN2C(=O)c3ccccc3C12c1ccc(Cl)cc1` (stereo unspecified): the CPE inhibition is 73.1%.

Consider `Cc1nc2ccccc2nc1OCc1ccc([N+](=O)[O-])cc1`, for which the CPE inhibition was 1.85%.

For the molecule `Nc1ccc(C(=O)Nc2ccco2)cc1`, the CPE inhibition was 0.93%.

Turning to `Nc1c(-c2cccs2)cnc2c(-c3ccc(F)cc3)cnn12`, the CPE inhibition is 10.8%.

Regarding `CCCn1c(SCC(=O)Nc2cc(C)on2)nc2c1c(=O)n(C)c(=O)n2C`, the CPE inhibition was -0.53%.

Regarding `COc1ccc(S(=O)(=O)N2CCCCC2)cc1NC(=O)C1CC1`, the CPE inhibition was -0.43%.

Turning to `O=C(COC(=O)c1cnccn1)c1ccc(C2CCCCC2)cc1`, the CPE inhibition was 1.84%.

As for `Cc1cccc(N(Cc2ccccc2)C(=O)CSC(C)C(=O)Nc2cc(C)on2)c1` (stereo unspecified), the CPE inhibition is 15.8%.

In the case of `Cc1cc(NC(=O)C(C)SCC(=O)OCC(=O)N(C)c2ccccc2)no1` (stereo unspecified), the CPE inhibition is 0.41%.

For `CNC(=S)SCCOc1ccccc1`, the CPE inhibition was 1.7%.

As for `COc1ccc(-n2nc(C(=O)NCC(=O)N3CCCC(C)C3)c3ccccc3c2=O)cc1` (stereo unspecified), the CPE inhibition was 2.49%.

Regarding `CCC(C)NC(=O)c1cc2cc3ccc(OC)cc3nc2o1` (stereo unspecified), the CPE inhibition was 4.45%.

For `COc1ccc2cc3cc(C(=O)NC4CC4)sc3nc2c1`, the CPE inhibition was 6.36%.

Take `CCc1ccccc1NC(=O)NNC(=O)CCc1ccc(OC)cc1`: the CPE inhibition was 1.38%.

As for `COc1cccc(CNCc2cc(OC)cc(OC)c2)c1`, the CPE inhibition was -0.77%.

As for `CN(C)c1nc(N/N=C/c2c[nH]c3ccccc23)nc(N2CCOCC2)n1`, the CPE inhibition was 5.13%.

In the case of `C(=N\Nc1nc(Nc2ccccc2)nc(N2CCOCC2)n1)/c1c[nH]c2ccccc12`, the CPE inhibition was 38.2%.

Regarding `Cc1ccc(S(=O)(=O)NC2CCSC2=O)cc1C` (stereo unspecified), the CPE inhibition is 0%.

On to `Cc1sc(NC(=O)c2ccco2)c(C(c2ccncc2)N2CCOCC2)c1C` (stereo unspecified), for which the CPE inhibition is 6.19%.

`COc1cccc(C(c2c(NC(=O)c3ccco3)sc(C)c2C)N2CCOCC2)c1` (stereo unspecified): the CPE inhibition is 0.09%.

As to `COC(=O)c1ccccc1S(=O)(=O)N1CCC(C(=O)OC(C)C(=O)NC(N)=O)CC1` (stereo unspecified), the CPE inhibition is 1.21%.

For `CCOc1ccc(OCCNC(=O)c2oc3ccccc3c2COC)cc1`, the CPE inhibition is 2.63%.

For `O=C1CCCCC1C(=O)c1cn(-c2ccc(Cl)c(Cl)c2)nn1` (stereo unspecified), the CPE inhibition is 1.71%.

In the case of `N#Cc1c(N2CCCCC2)nc(N)c2c(N)nc3c(c12)CC(c1ccccc1)O3` (stereo unspecified), the CPE inhibition was 18.6%.

In the case of `CC1CCN(C(=O)c2cc3nc(-c4ccccc4)cc(-c4ccccc4)n3n2)CC1`, the CPE inhibition is -0.54%.

`O=C(c1cc2nc(-c3ccccc3)cc(-c3ccccc3)n2n1)N1CCCC1`: the CPE inhibition was -1.34%.

Take `CN1CCN(C(=O)c2cc3nc(-c4ccccc4)cc(-c4ccccc4)n3n2)CC1`: the CPE inhibition was -2.59%.

For the molecule `O=C(O)c1cc2nc(-c3ccccc3)cc(-c3ccccc3)n2n1`, the CPE inhibition was 0.05%.
